# Cycloheximide cs: counter-screen hit for Shiga toxin inhibitors, cycloheximide | max response, % | cell reporter, cycloheximide protein synthesis inhibition counterscreen | 300,000 compounds, 12% hits; in the data active = max response mostly above about 13%, no sharp cut-off; inactive = mostly below about 14%; also: read at 38.3 µM for the half of the compounds with a filed dose
# HCV inh: HCV inhibition; AID 651820; Huh7.5.1 HCVcc-Cre infection, luciferase reporter, 44 h; Potency, µM (doses to about 41.8 µM), most hits filed as inhibitors; 340,000 compounds, 3.4% hits; active = well fitted inhibition curve with a large enough effect; inconclusive = small, poorly fitted or top-dose-only effect, or another doubt; inactive = no such curve, though single readings can be large or run the other way
#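 Cells seeded at 1,000/well and cultured 4 h, then compounds added followed by HCVcc-Cre virus (~0.5 moi). After 44 h further culture, luciferase substrate was added, plates held 15 min at room temperature, and luminescence read for 15 sec.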
# MARV entry inh: blocks Marburg virus binding to or entry into cells; Marburg virus pseudotyped entry inhibition, cell reporter; 300,000 compounds, 1.8% hits; Potency, µM (top dose mostly 37.8 µM), hits mostly inhibitors; calls by dose curve; tested in HEK293 cells
# Lassa entry inh: blocks Lassa virus binding to or entry into cells; 300,000 compounds, 1.2% hits; Potency, µM (highest dose often 37.9 µM), actives largely listed as inhibitors; Lassa virus pseudotype entry inhibition, cell reporter; calls by dose curve; tested in HEK293 cells; also: nearly all actives have a fitted effect of over 50% in size
# Shiga toxin inh: blocks Shiga toxin action in Vero cells. Vero cells, Shiga toxin protein synthesis inhibition reporter. inhibition, % at 38.7 µM. 290,000 compounds, 9.2% hits. AID 2315; in the data active = inhibition mostly above about 28%, no sharp cut-off; inactive = mostly below about 43%
# FMDV inh: antivirals against foot and mouth disease virus; 410,000 compounds, 1.2% hits; FMDV antiviral cell-based qHTS; AID 1159524; Potency, µM (titrated, usually from 57.9 µM), hits mostly inhibitors; calls by dose curve; tested in HEK293T cells; also: read-out not given here; nearly all actives have a fitted effect of over 45% in size
# A number is an active result; – = inactive; ? = inconclusive; · = no result given. Shown are actives, neighbours in structure and some others; about 13% of the full set was active somewhere.
SMILES,Cycloheximide cs,HCV inh,MARV entry inh,Lassa entry inh,Shiga toxin inh,FMDV inh
COc1cc(C(=O)Nc2ccc3nn(-c4ccc(F)cc4)nc3c2)cc(OC)c1OC,·,·,·,–,·,?
NC(=O)C1CCN(Cc2nc(-c3cccs3)no2)CC1,–,–,–,–,–,–
CCOC(=O)C1(CCOc2ccccc2)CCN(Cc2ccc(-n3cccn3)cc2)CC1,–,2.51µM,·,·,–,?
CS(=O)(=O)N1CCc2cc(NC(=O)c3ccc(Cl)cc3Cl)ccc21,20.6,?,?,?,–,–
CCOC(=O)CNC(=O)c1cc(-c2ccccn2)nc2c(C)c(Cl)ccc12,–,–,5.01µM,–,–,–
Cc1cccc(CNc2nc(-c3ccc(C(=O)N(C)C)cc3)nc3ccccc23)c1,·,·,·,·,·,–
Cc1cc(SCC(=O)Nc2ccccc2)n2ncc(-c3ccccc3)c2n1,–,?,·,·,–,–
COc1ccc(C2=CC(=O)CC(c3ccc(F)cc3)C2)cn1 (stereo unspecified),·,–,·,·,·,–
CC1(C)CC(=O)c2cnc(N3CCc4ccccc4C3)nc2C1,24.0,?,–,?,89.3,·
COC(=O)c1sccc1-n1cccc1C(=O)C(=O)Nc1ccc(F)cc1,–,?,–,?,–,–
CCOC(=O)C1=C(C)NC(=S)NC1c1ccco1 (stereo unspecified),–,–,–,–,–,–
CN1/C(=C\C(=O)c2cccs2)C(C)(C)c2ccccc21,24.6,–,–,–,–,–
Cc1cccc(NC(=O)Nc2cccs2)c1C,·,·,–,·,·,–
CC(=O)NC(=S)Nc1cccc([N+](=O)[O-])c1,–,–,–,–,–,–
CCN(C(=O)COC(=O)c1c(C)c(-c2ccccc2)nc2ccccc12)C1CCS(=O)(=O)C1 (stereo unspecified),–,12.6µM,·,·,–,–
CC(C)c1ccc(N2C(=O)/C(=C/N(C)C)SC2=S)cc1,–,–,·,·,–,–
FC(F)(F)c1cccc(-c2nnc(-c3ccccc3)c(N3CCOCC3)n2)c1,–,10µM,–,–,–,–
COc1ccc(S(=O)(=O)CCC(=O)N2CCN(c3ccccc3F)CC2)cc1,–,–,·,·,–,–
CCOC(=O)c1ccc(OCc2nc(-c3cccs3)no2)cc1,16,–,–,?,–,·
Cc1ccc2[nH]c3c(NCc4ccco4)ncnc3c2c1,18.8,11.2µM,10µM,–,87.0,–
O=C(CSc1ccccc1)Nc1ccc(-c2nc3ccccc3[nH]2)cc1,–,?,?,–,–,–
COc1cccc(N2CCN(C3C4CC5CC(C4)CC3C5)CC2)c1 (stereo unspecified),22,–,–,–,–,–
O=C(N/N=C/c1ccc[nH]1)c1ccccc1OCc1ccccc1Cl,15,–,–,–,–,–
Cn1c(=O)c2cc(S(=O)(=O)NC(C(=O)NCc3ccccn3)c3ccccc3)ccc2n(C)c1=O (stereo unspecified),–,–,–,·,–,–
O=C(c1cnn2c(C(F)F)cc(-c3ccccc3)nc12)N1CCN(Cc2ccc3c(c2)OCO3)CC1,–,11µM,?,–,–,28µM
SMILES,Cycloheximide cs,HCV inh,MARV entry inh,Lassa entry inh,Shiga toxin inh,FMDV inh
CCOc1ccc(CN(C)C(=O)c2ccc3c(c2)NC(=O)C(C)S3)cc1OC (stereo unspecified),·,13µM,·,·,·,?
CCCOc1ccc(-c2cn3ccccc3n2)cc1,–,?,·,·,–,–
CSc1ccc(/C=C/C(=O)c2ccc(NC(C)=O)cc2)cc1,33,–,–,–,59,–
C#CCOc1ccccc1/C=N/NC(=O)c1ccccc1OCc1ccccc1,–,?,·,·,–,18µM
CCOc1ccccc1C1c2[nH]c3ccccc3c2C[C@H]2C(=O)N(C3CCN(Cc4ccccc4)CC3)CC(=O)N12 (stereo partly specified),–,?,20µM,?,–,–
COC(=O)CCCN=C1SCCN1Cc1ccccc1,–,–,–,–,–,–
CCOC(=O)C(C(=O)Nc1nc2ccccc2s1)C1CCCCC1 (stereo unspecified),–,–,?,–,–,–
Cc1cc(NC(=O)C2CCCN(S(=O)(=O)c3c(C)noc3C)C2)no1 (stereo unspecified),–,–,·,·,–,–
O=C1[C@H](Cc2ccccc2)NCC=CC[C@H](c2ccc(Cl)cc2)N1Cc1ccc(Cl)cc1,·,–,·,·,·,?
CC(C)(C)C(=O)Nc1nc2ccc(S(C)(=O)=O)cc2s1,36,–,–,–,78,–
O=C(c1ccccc1-c1nc2ccccc2[nH]1)N1CCCCC1,–,–,?,–,–,–
Cc1ccc(C(=O)NCc2ccc3c(c2)OCO3)c(C)c1,–,–,–,?,–,–
Cc1cc(NC(=O)c2cc(C(C)C)on2)nn1Cc1ccc(Cl)cc1,–,?,–,·,–,–
COc1ccc2ccc(=O)oc2c1CC(=O)C(C)C,·,4.5µM,·,·,·,–
C=CCn1c(CCNC(=O)c2ccc(Cl)c(Cl)c2)nnc1SCCOc1ccc(OC)cc1,–,10µM,?,–,–,28µM
COc1ccc(C)cc1NC(=O)CN(Cc1nnc(-c2ccc(Cl)cc2)o1)C1CCCC1,13,7.9µM,?,–,–,–
Cc1cc(-c2nnc(CCC(=O)NCc3cc(F)cc(C(F)(F)F)c3)o2)no1,25.0,–,–,–,–,–
COc1ccccc1-c1cnc(C(O)c2ccc(Cl)cc2)[nH]1 (stereo unspecified),·,·,·,·,·,–

# Bioassay records deposited in PubChem by National Center for Advancing Translational Sciences (NCATS).
